This passage reports morphology score and SARS-CoV-2 infection rate results from the supplement of paper PMC13380429.

For assay [1], the system named is Vero E6 infected with SARS-CoV-2. Nature of the assay: morphology score (similarity to uninfected cells); higher = more like uninfected cells. The note with it: 24 h.
Assay [2] has the same test system. Nature of the assay: SARS-CoV-2 infection rate relative to infected DMSO; higher = more infection, active = 60 or less. The note with it: 24 h.

In the case of `COc1cc(OCc2cccc(-c3ccccc3)c2C)cc(OC)c1CN1CCCC[C@H]1C(=O)O` [PD1-PDL-inhibitor-1] (10 µM), in assay [1], the morphology score was determined as 0.00556. Besides, the SARS-CoV-2 infection rate in assay [2] was 95% (inactive).

Regarding `COc1ccc(-n2[nH]c3c4c(ncc3c2=O)CCCCC4)cc1` (10 µM), in assay [1], the morphology score stood at 0.194. Besides, the SARS-CoV-2 infection rate in assay [2] was 96% (inactive).

Regarding `CCN1CCN(C(=O)N[C@@H](C(=O)N[C@@H]2C(=O)N3C(C(=O)O)=C(CSc4nnnn4C)CS[C@H]23)c2ccc(O)cc2)C(=O)C1=O` [cefoperazone] (10 µM), the morphology score in assay [1] worked out at 0.206. For the same molecule, the SARS-CoV-2 infection rate in assay [2] was 104% (inactive).

Turning to `CCN(CC)S(=O)(=O)c1ccc(C(=O)O)cc1` [etebenecid] (10 µM), in assay [1], the morphology score came out at 0.125. The SARS-CoV-2 infection rate in assay [2] is 105% (inactive).

The molecule `CCCCCCOc1nsnc1C1=CCCN(C)C1` [xanomeline] (10 µM) gave a morphology score in assay [1] of 0.44. The SARS-CoV-2 infection rate in assay [2] is 71.5% (inactive).

As for `C[n+]1c2cc(N)ccc2cc2ccc(N)cc21.Nc1ccc2cc3ccc(N)cc3nc2c1` [acriflavine] (0.833333 µM), the morphology score in assay [1] amounted to 0.32. In addition, the SARS-CoV-2 infection rate in assay [2] was 108% (inactive).

In assay [1], `COc1ccc2cc3[n+](cc2c1OC)CCc1cc2c(cc1-3)OCO2` [berberine] (10 µM) registered a morphology score of 0.0605. Also, the SARS-CoV-2 infection rate in assay [2] was 98% (inactive).

As for `Cc1cc(NC(=O)C2=C(O)c3ccccc3S(=O)(=O)N2C)no1` [isoxicam] (10 µM), the morphology score in assay [1] was -0.111. Further, the SARS-CoV-2 infection rate in assay [2] was 108% (inactive).

Molecule `C[C@@H]([C@@H](O)c1ccc(O)cc1)N1CCC(O)(c2ccccc2)CC1` [traxoprodil] (10 µM) displayed a morphology score in assay [1] of -0.037. In addition, the SARS-CoV-2 infection rate in assay [2] is 108% (inactive).

Molecule `N[C@H]1C(O)O[C@H](CO)[C@@H](O)[C@@H]1O` (mixture of isomers) [glucosamine] (10 µM) came in with a morphology score in assay [1] of -0.0432. Also, in assay [2], the SARS-CoV-2 infection rate was 105% (inactive).

With `Nc1ccc(C(=O)O)cc1` [potassium-p-aminobenzoate] (10 µM), the morphology score in assay [1] is -0.112. Besides, the SARS-CoV-2 infection rate in assay [2] is 108% (inactive).

The molecule `CSC[C@H](N)C(=O)O` [S-methylcysteine] (10 µM) displayed a morphology score in assay [1] of 0.000717. The SARS-CoV-2 infection rate in assay [2] was 102% (inactive).

In assay [1], `O=C1CC2(CCCC2)CC(=O)N1CCNC[C@H]1COc2ccccc2O1` (10 µM) had a morphology score of -0.0647. For the same molecule, the SARS-CoV-2 infection rate in assay [2] is 113% (inactive).

`O=C(NCc1ccc2c(c1)OCO2)c1c(Cl)cccc1Cl` [alda-1] (10 µM): the morphology score in assay [1] is 0.107. Also, the SARS-CoV-2 infection rate in assay [2] is 104% (inactive).

Regarding `O=C(OCCOCCO)c1ccccc1Nc1cccc(C(F)(F)F)c1` [etofenamate] (10 µM), in assay [1], the morphology score is -0.0601. Besides, the SARS-CoV-2 infection rate in assay [2] is 112% (inactive).

For `O=C(O[C@H]1C[N+]2(CCCOc3ccccc3)CCC1CC2)C(O)(c1cccs1)c1cccs1` [aclidinium] (10 µM), the morphology score in assay [1] came out at 0.136. Further, in assay [2], the SARS-CoV-2 infection rate was 100% (inactive).

On to `CC(C)(C)[C@H]1CC[C@H](CC2=C(O)C(=O)c3ccccc3C2=O)CC1` [buparvaquone] (0.833333 µM), for which the morphology score in assay [1] worked out at 0.0418. Further, the SARS-CoV-2 infection rate in assay [2] was 94% (inactive).

Turning to `COc1ccc(C2(O)CCC(N3CC[C@@H](NC(=O)CNC(=O)c4cccc(C(F)(F)F)c4)C3)CC2)cn1` (stereo partly drawn) (10 µM), the morphology score in assay [1] was -0.0197. In addition, the SARS-CoV-2 infection rate in assay [2] is 105% (inactive).

Take `C=C(C)[C@@H]1CC[C@]2(C(=O)O)CC[C@]3(C)[C@H](CC[C@@H]4[C@@]5(C)CC[C@H](OC(=O)CC(C)(C)C(=O)O)C(C)(C)[C@@H]5CC[C@]43C)[C@@H]12` [bevirimat-dimeglumine] (10 µM): the morphology score in assay [1] was -0.0115. Besides, the SARS-CoV-2 infection rate in assay [2] was 113% (inactive).

For `Cc1ccc(S(=O)(=O)NCl)cc1` [chloramine-T] (10 µM), in assay [1], the morphology score came out at 0.043. In addition, the SARS-CoV-2 infection rate in assay [2] was 104% (inactive).

In assay [1], `Cn1c(NCCN(CCO)CCCc2ccc([N+](=O)[O-])cc2)cc(=O)n(C)c1=O` [nifekalant] (10 µM) showed a morphology score of -0.0636. Moreover, the SARS-CoV-2 infection rate in assay [2] was 120% (inactive).

In assay [1], `CNC(=O)c1ccc(-c2cnc3ncc(Cc4ccc5ncccc5c4)n3n2)cc1F` (10 µM) yielded a morphology score of 0.0374. Moreover, the SARS-CoV-2 infection rate in assay [2] is 98% (inactive).

`CCOC(=O)Nc1ccc(NCc2ccc(F)cc2)nc1N` [flupirtine] (10 µM) yielded a morphology score in assay [1] of 0.0326. Further, the SARS-CoV-2 infection rate in assay [2] is 99% (inactive).

On to `CC(C)C[C@H](NC(=O)CNC(=O)c1cc(Cl)ccc1Cl)B1OC(=O)C(CC(=O)O)(CC(=O)O)O1` [ixazomib-citrate] (0.833333 µM), for which the morphology score in assay [1] came out at 0.101. In assay [2], the SARS-CoV-2 infection rate was 106% (inactive).

`Cc1ccc2cc(-c3c(C)ccc(C(=O)c4c(-c5ccccc5)n(C)n(-c5ccccc5)c4=O)c3N)ccc2n1` (10 µM) showed a morphology score in assay [1] of 0.0631. Moreover, in assay [2], the SARS-CoV-2 infection rate was 76% (inactive).

`COc1cc(C[C@H]2C(=O)OC[C@@H]2Cc2ccc(OC)c(OC)c2)ccc1O` [arctigenin] (10 µM) came in with a morphology score in assay [1] of 0.0564. Further, in assay [2], the SARS-CoV-2 infection rate is 108% (inactive).

Consider `c1ccc(CCCCN2CCC(c3ccccc3)CC2)cc1` (10 µM), for which the morphology score in assay [1] is 0.286. For the same molecule, the SARS-CoV-2 infection rate in assay [2] is 73.5% (inactive).

For `O=[N+]([O-])c1cncn1CCN1CCOCC1` [nimorazole] (10 µM), the morphology score in assay [1] is 0.0962. The SARS-CoV-2 infection rate in assay [2] was 91.5% (inactive).

In turn, `C[C@]12CC[C@@H]3c4ccc(OS(=O)(=O)O)cc4CC[C@H]3[C@@H]1CCC2=O` [estropipate] (10 µM) gave a morphology score in assay [1] of 0.227. Further, in assay [2], the SARS-CoV-2 infection rate was 99% (inactive).
